# M1 PAM – human M1 muscarinic receptor positive allosteric modulators, primary screen, CHO-K1 cells, Fluo-8 calcium fluorescence, 1536-well; Muscarinic acetylcholine receptor M1 (Homo sapiens), P11229; CHO-K1 hM1, ACh EC20; 0% = ACh EC20, 100% = maximal ACh; activation, % at 3 µM; hit rate 0.088% among 360,000; AID 588819, 2011; in the data active means activation above about 19%, passing the limit was not always enough
# Target sequence (P11229 whole entry, looked up): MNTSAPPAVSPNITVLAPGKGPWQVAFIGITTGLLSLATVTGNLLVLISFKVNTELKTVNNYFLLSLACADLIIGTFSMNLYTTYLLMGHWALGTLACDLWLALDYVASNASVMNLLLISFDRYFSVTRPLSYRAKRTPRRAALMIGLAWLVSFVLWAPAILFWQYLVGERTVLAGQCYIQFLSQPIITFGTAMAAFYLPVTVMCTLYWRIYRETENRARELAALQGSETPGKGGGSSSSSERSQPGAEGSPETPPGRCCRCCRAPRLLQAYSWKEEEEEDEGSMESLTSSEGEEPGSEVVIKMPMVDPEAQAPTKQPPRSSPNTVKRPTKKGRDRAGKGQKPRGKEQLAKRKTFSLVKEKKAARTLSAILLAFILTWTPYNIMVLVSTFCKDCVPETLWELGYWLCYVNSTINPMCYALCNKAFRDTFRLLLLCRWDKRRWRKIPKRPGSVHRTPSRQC
# M1 ag parental – counter-screen for M1 agonists: effect in parental CHO-K1 cells; Fluo-8 calcium fluorescence; scaled to maximal ATP response, vehicle zero; activation, % at 3 µM; hit rate 0.48% among 360,000; in the data active means activation above about 15%;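 further: untransfected CHO-K1 host cells lacking M1 receptor as counterscreen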
# CHO-K1 Ca PAM – nonselective calcium activators in parental CHO-K1 cells, primary screen, counter-screen for M1 PAM project, cell-based, Fluo-8 calcium fluorescence, full deck, 1536-well; ATP EC20; 0% at ATP EC20, 100% at ATP max; activation, % at 3 µM; AID 602247, 2012; hit rate 0.02% among 360,000;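 active means activation above the run cutoff, the mean activation of all test compounds plus 3 SD, cut at about 40% in these data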;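 further: peak over basal fluorescence ratio in a 140 s read after ATP addition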
# M1 antag – human M1 muscarinic receptor antagonists, primary screen, CHO-K1 cells, Fluo-8 calcium fluorescence, 1536-well; Muscarinic acetylcholine receptor M1 (Homo sapiens), P11229; CHO-K1 hM1, ACh EC80 antagonist; inhibition, % at 3 µM; hit rate 1.3% among 360,000; AID 588852, 2011;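 active means percent inhibition above its own plate's cutoff, namely the mean of that plate's compound wells plus 3 SD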;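 further: peak over basal fluorescence ratio during 140 s after agonist addition; 0% = ACh EC80 plus DMSO and 100% = DMSO alone without agonist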
# CHO-K1 Ca antag – nonselective inhibitor or artifact in parental CHO-K1 cells. ATP-induced calcium, Fluo-8 fluorescence. inhibition, % at 3 µM. hit rate 0.6% among 360,000. AID 602250;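 active means inhibition above a per-plate cutoff, the plate's mean sample inhibition plus 3 SD, cut at about 24% in these data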;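 further: 0% = DMSO plus EC80 ATP and 100% = DMSO alone without ATP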
# M1 ag – human M1 muscarinic receptor agonists, primary screen, Fluo-8 calcium fluorescence, CHO-K1 cells, HTS | Muscarinic acetylcholine receptor M1 (Homo sapiens), P11229 | CHO-K1 hM1, agonist mode; 0% DMSO, 100% acetylcholine EC100 | activation, % at 3 µM | hit rate 0.33% among 360,000 | AID 588814, 2011;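 active means activation above the run's mean compound activation plus 3 SD, cut at about 16% in these data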;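 further: peak over basal fluorescence ratio within a 140 s kinetic read after compound addition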
# * marks the source's active call; other numbers are inactive results; nt = not tested or not shown. Compounds with a hit are over-represented: about 2.3% of the library has one in this group of screens.
SMILES,M1 PAM,M1 ag parental,CHO-K1 Ca PAM,M1 antag,CHO-K1 Ca antag,M1 ag
CCn1ncc(Br)c1C(=O)NC1CCCCCCC1,0,0,-19,11,2,-5
CCN(CC)CCn1c2ccccc2c2n[nH]c(=S)nc21,-28,0,-4,36*,9,-10
COc1ccc(NS(=O)(=O)c2ccc3c(c2)OCCO3)cc1OC,-13,14,-2,26*,36*,2
Cc1noc(C)c1CCC(=O)NC1CCCN(Cc2ccc(CC(C)C)cc2)C1 (centres undefined),-22,3,-13,54*,-9,-5
COc1ccccc1CN(Cc1nc2ccccc2c(=O)[nH]1)S(=O)(=O)c1ccc2ccccc2c1,-25,2,-11,43*,-2,-7
O=C1OC(c2ccccc2)=N/C1=C/c1cccc(OC(=O)c2cccs2)c1,2,2,7,-15,43*,-2
CCOC(=O)c1cc(C(=O)c2cc(F)ccc2O)coc1=N,8,2,13,-12,-7,-2
Cc1ccccc1S(=O)(=O)N(C)C[C@@H]1OCc2cn(nn2)CCCC(=O)N([C@H](C)CO)C[C@H]1C,-5,1,15,5,-5,-3
CN1CCN(CC(=O)N2c3ccccc3Sc3ccccc32)CC1,-31,2,10,100*,-6,-10
C=CCOc1ccccc1CN1CCC(Cc2ccccc2)CC1,-15,2,21,19,-11,-8
CCCCOc1ccc(C(=O)N/C(=C\c2ccc(OC)cc2)C(=O)OCc2ccco2)cc1,2,16*,23,-6,-19,-3
CCN1CCN(C(=O)c2cc(-c3ccc(Cl)s3)nc3ccccc23)CC1,0,19*,-8,12,12,2
COC(=O)c1cc(NC(=S)NCc2ccc(Cl)cc2)cc(C(=O)OC)c1,-4,13,-5,16,24*,15
CC(C)Cc1ccc(S(=O)(=O)N2CCN(c3ccccn3)CC2)cc1,6,1,5,-7,-7,-4
CC(C#N)(CCc1ccccn1)CCc1ccccn1,8,1,10,-8,-9,-7
CN(C)S(=O)(=O)c1ccc(-c2csc(N/N=C/c3ccco3)n2)cc1,-16,15,-21,51*,13,6
CCn1c(SCC(=O)NCCc2ccccc2)nnc1-c1cccs1,4,0,10,-12,6,-3
c1ccc(C(c2ccccc2)N2CCN(C(c3ccccn3)c3nnnn3C3CCCC3)CC2)cc1 (centres undefined),-2,0,-7,6,-4,-5
Cc1cccc(C(=O)NC(=S)NNC(=O)c2cccs2)c1,-10,15*,-10,-1,4,19*
Cn1cc2cc([N+](=O)[O-])ccc2n1,1,0,10,4,0,23*
COc1cccc(C(=O)NCC(=O)N2CCN(c3ccc(C(F)(F)F)cn3)CC2)c1,-13,4,-31,37*,27*,-2
CCCC1c2ccc(C)n2CCN1C(=O)Nc1ccc(F)cc1 (centres undefined),10,2,1,-13,2,-1
CN(C)CCCN(C(=O)c1cc(Cl)sc1Cl)c1nc2cc3c(cc2s1)OCO3,-24,2,-2,96*,-4,-4
CS(=O)(=O)N(CC(=O)N1CCN(Cc2ccccc2)CC1)c1cccc(F)c1,7,3,7,-12,0,-5
CC(=O)N1CCCC(C)(C(=O)Nc2ccc3oc(C)nc3c2)C1 (centres undefined),8,0,-14,-10,27*,-2
SMILES,M1 PAM,M1 ag parental,CHO-K1 Ca PAM,M1 antag,CHO-K1 Ca antag,M1 ag
O=C(COc1ccc(-c2ccccc2)cc1)Nc1cccnc1,-14,18*,-11,39*,15,2
CN1CCN(C2=Cc3ccccc3Sc3cc(F)c(F)cc32)CC1,-21,2,20,70*,-4,-6
COc1cccc(NC(=S)N2CCN(S(=O)(=O)c3ccccc3)CC2)c1,12,1,-2,-11,-12,-1
O=c1oc2ccccc2c(Nc2cccc3ccccc23)c1[N+](=O)[O-],0,1,-5,6,26*,1
CC(=O)N(CC#CCN(C(C)=O)c1ccccc1)c1ccccc1,8,1,-11,-6,6,0
OCCN1CCN(CC/C=C2/c3ccccc3Sc3ccc(C(F)(F)F)cc32)CC1,-24,3,17,36,-5,-5
Cn1c(N)c(C(=O)COC(=O)c2cc(S(=O)(=O)N3CCCCC3)ccc2Cl)c(=O)n(C)c1=O,0,4,18,3,-13,-9
OC(CCN1CC2CCC(CC2)C1)(Cc1ccccc1)c1ccco1 (centres undefined),-28,0,3,86*,-6,-6
Cc1ccc(-c2nnn(CC(=O)N(CC(=O)NC3CCCC3)c3cccc(F)c3)n2)o1,11,1,-18,-7,-11,-1
O=C(NCCN1CCOCC1)c1ccc2c(c1)N(Cc1ccccc1F)C(=O)CS2,-18,0,21,59*,-14,-3
CCCS(=O)(=O)N1CCCC(C(=O)NCCN(Cc2ccccc2)C(C)C)C1 (centres undefined),-10,-1,-6,28,32*,-6
O=C1CSC2(C(=O)N3CCCc4cccc2c43)N1c1cccc(C(F)(F)F)c1 (centres undefined),-22,0,12,89*,-8,-8
COc1ccc(C(=O)NC2CCCc3c2cnn3-c2ccc(C)c(C)c2)c(OC)c1OC (centres undefined),2,2,9,-13,1,-2
Oc1ccc(Cl)cc1CNCc1ccc(Cl)cc1,6,4,12,-8,-23,11
CN(C)S(=O)(=O)c1ccc2c(c1)nc(CCC(=O)O)n2C,4,0,5,-2,4,-5
CCN(CC(=O)NCc1ccc(F)cc1)C(=O)COc1ccccc1[N+](=O)[O-],6,0,-6,-7,-1,-1
CCc1noc(C)c1C(=O)N(CC)CC(=O)Nc1cc(Cl)ccc1C,9,1,19,-8,-24,-4
Cc1ccc(C(C(=O)NCc2ccccc2)N(Cc2cccs2)C(=O)c2ccc3c(c2)OCCO3)cc1 (centres undefined),-17,10,13,33*,13,-2
CCCc1cc(=O)[nH]c(SCC(=O)Nc2cc(S(=O)(=O)N3CCCCC3)ccc2C)n1,2,0,5,0,-12,-5

# Assay outcomes deposited in PubChem by The Scripps Research Institute Molecular Screening Center.
